Results from PubChem BioAssay.
Results filed as inconclusive are left out. Activity calls are given as the source filed them.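 Rule for the calls, unless noted: active = viability loss from added drug above about 55%, and viability with drug at most 40%, in both replicates (limit read from the data, passing the limit was not always enough); inconclusive = both conditions met in only one replicate; inactive = neither replicate meets both conditions.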

What was measured:
[1] = Her2 expression decrease, cell viability multiplex – SKBR3 breast tumor cells, AlphaScreen, ATP viability, primary screen (AID 461;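 active = Her2 level under about 52% in both replicate screens, with viability over 70% of control, limit read from the data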;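 for Her2 level: lower value means less Her2 protein in the cells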;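 for viability: percent of carrier control wells set as 100% viability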); settings: SKBR3 Her2 protein level, 18-24 h, measured here: SKBR3 viability, ATP luminescence, at 10 µM
[2] = target: Receptor tyrosine-protein kinase erbB-2 (Homo sapiens) (UniProt P04626); assay: as above; settings: 18-24 h, at 10 µM, stronger effect = lower value
Chain of Receptor tyrosine-protein kinase erbB-2 (Homo sapiens) (P04626 whole entry, looked up): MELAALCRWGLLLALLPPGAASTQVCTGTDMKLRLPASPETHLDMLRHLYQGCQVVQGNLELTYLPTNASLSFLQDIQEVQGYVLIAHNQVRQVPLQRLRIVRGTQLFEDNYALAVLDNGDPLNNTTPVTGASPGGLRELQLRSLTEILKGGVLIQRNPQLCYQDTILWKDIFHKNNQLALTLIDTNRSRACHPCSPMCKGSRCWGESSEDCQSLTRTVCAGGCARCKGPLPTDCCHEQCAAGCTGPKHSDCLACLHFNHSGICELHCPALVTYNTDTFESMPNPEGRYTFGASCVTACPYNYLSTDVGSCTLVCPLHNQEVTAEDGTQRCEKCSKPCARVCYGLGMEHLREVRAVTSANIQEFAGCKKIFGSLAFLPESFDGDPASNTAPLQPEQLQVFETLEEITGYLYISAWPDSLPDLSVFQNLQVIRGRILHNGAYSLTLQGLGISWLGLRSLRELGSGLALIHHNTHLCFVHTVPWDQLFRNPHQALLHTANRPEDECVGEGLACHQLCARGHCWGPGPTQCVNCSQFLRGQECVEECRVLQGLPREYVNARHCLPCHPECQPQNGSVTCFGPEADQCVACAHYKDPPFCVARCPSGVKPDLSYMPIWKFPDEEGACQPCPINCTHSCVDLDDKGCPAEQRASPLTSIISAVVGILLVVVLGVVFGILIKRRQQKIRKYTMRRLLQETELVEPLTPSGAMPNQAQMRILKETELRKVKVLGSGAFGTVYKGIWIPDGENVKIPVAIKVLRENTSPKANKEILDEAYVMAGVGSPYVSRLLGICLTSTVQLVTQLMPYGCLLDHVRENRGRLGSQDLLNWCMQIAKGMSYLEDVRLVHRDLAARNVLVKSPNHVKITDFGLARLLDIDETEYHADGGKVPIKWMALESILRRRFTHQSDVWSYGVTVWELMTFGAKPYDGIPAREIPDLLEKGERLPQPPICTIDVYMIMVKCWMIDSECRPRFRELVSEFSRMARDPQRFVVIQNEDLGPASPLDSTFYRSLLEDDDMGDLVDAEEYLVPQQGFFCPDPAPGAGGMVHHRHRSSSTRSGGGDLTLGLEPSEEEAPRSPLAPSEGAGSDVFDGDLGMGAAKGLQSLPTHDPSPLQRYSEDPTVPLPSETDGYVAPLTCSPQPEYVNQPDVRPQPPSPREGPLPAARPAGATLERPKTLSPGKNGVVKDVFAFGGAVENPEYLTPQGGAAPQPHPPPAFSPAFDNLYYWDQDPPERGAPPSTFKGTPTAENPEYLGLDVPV

[3] = reduced viability of SK-BR-3 breast cancer cells – cell-based, 24 h, human, pilot screen (AID 572;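 active = viability at or below 10% of carrier control in both of two separate runs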;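 note: compound exposure lasted between 18 and 24 h rather than exactly 24 h; 100% = carrier-treated control wells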); settings: SK-BR-3 viability, CellTiter-Glo luminescence, at 10 µM, stronger effect = lower value
[4] = HUVEC growth inhibition – cell-based, human, primary screen (AID 575;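 active = viability at or below 30% in both replicate assays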;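 note: 100% = median of untreated cell wells with 0.1% DMSO on each plate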); settings: HUVEC proliferation, CellTiter-Glo luminescence, 72 h; at 10 µM; stronger effect = lower value
[5] = H69AR cell proliferation blockers – human, duplicate replicates, primary screen (AID 580;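 active = viability at or under a set limit in both replicates, limit being median viability minus 3 SD, cut at about 48% in these data, passing the limit was not always enough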;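 note: 100% = mean luminescence of untreated wells and 0% = no signal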); settings: H69AR lung tumor cells viability, ATP luminescence, 72 h; at 10 µM; stronger effect = lower value
[6] = MRP1 drug-resistance reversers in H69AR cells – cell-based, doxorubicin co-treatment, pilot screen (AID 601); settings: CellTiter-Glo, 72 h, at 10 µM; for differential viability (reversal): stronger effect = higher value
[7] = yeast transport mutant growth inhibition pilot in 384-well plates, post-Golgi transport modulator project (AID 636; in the data active = inhibition above about 31%); settings: absorbance 615 nm, about 18 h, stronger effect = higher value
[8] = growth suppression of yeast trafficking mutant, preliminary HTS, modulators of trafficking downstream of Golgi apparatus project, 1536-format plate, OD 615 nm (AID 637; in the data active = inhibition above about 30%); settings: yeast transport mutant growth, absorbance 615 nm, 18 h; stronger effect = higher value
[9] = S. cerevisiae growth inhibition in permissive medium (OD615), pilot counter-assay for S. cerevisiae lifespan shortening project, permissive growth control (AID 705;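 active = growth inhibition above 25% in both replicates, a cutoff set 3 SD above the mean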); settings: OD615, 24 h, at 10 µM, stronger effect = higher value
[10] = S. cerevisiae growth inhibition in restrictive medium, OD615, pilot screen, restrictive growth control, yeast lifespan reduction project (AID 706;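 active = growth inhibition above a set limit, 3 SD over mean compound inhibition, in both replicates, cut at about 43% in these data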;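 note: modified DeaD lifespan yeast strain shifted to restrictive glucose medium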); settings: OD615, 48 h, at 10 µM, stronger effect = higher value
[11] = doxorubicin toxicity protection in MRP-1 cells – H69AR cells, CellTiter-Glo, duplicate, MRP-1 activator project, pilot screen (AID 807;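 active = viability increase at or above a cutoff of the median across tested compounds plus 3 SD, cut at about 8.5% in these data, passing the limit was not always enough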;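 note: compound pretreatment 18-22 h then 72 h combined with doxorubicin; 0% = doxorubicin alone and 100% = vehicle without doxorubicin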); settings: H69AR viability with doxorubicin, CellTiter-Glo luminescence; at 10 µM; stronger effect = higher value
[12] = viability of HCT116 without oncogenic beta-catenin – human colon tumor cells, pilot screen (AID 823;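 active = cell viability at or below a set limit in both duplicate runs, the limit being the all-compound median minus 4 SD, cut at about 23% in these data, passing the limit was not always enough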;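 note: 0% = wells killed by 20 µM Hyamine and 100% = untreated DMSO cell wells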); settings: HCT116 beta-catenin knockout viability, CellTiter-Glo, 60 h; at 10 µM; stronger effect = lower value
[13] = viability of PTEN-null HCT116 cells – cell-based, HCT116 clonal line, CellTiter-Glo, pilot screen (AID 824;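 active = viability at or below 27.92% in each of two runs, the all-compound median minus 4 SD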;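 note: 0% = 20 µM Hyamine control and 100% = vehicle cell control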); settings: HCT116 PTEN-deleted viability, 60 h, at 10 µM, stronger effect = lower value
[14] = RAM pathway blockade in budding yeast – dse1pr::URA3 reporter, 5-FOA selection, pilot screen (AID 869;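 active = inhibition over a set limit, the all-compound mean plus 3 SD, in both replicate runs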;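 note: 0% = DMSO wells with no growth and 100% = 10 µM 1-NA-PP1 with full growth; RAM network block rescues cells from 5-FOA so hits raise OD615 growth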); settings: S. cerevisiae dse1pr::URA3 5-FOA growth, OD615, 2 d; at 10 µM; stronger effect = higher value; strain carries analog-sensitive mutant Cbk1 kinase
[15] = RAM signaling pathway blockade in yeast – S. cerevisiae, Pdr1DBD-CYC8 efflux-inhibited sensitized strain, primary screen (AID 1298;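 active = RAM network inhibition above 8.4% in each of two replicates, 3 SD over the compound average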;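 note: 0% = DMSO untreated cells without growth and 100% = 10 µM 1-NA-PP1 full growth; higher means more yeast growth rescued from 5-FOA killing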); settings: S. cerevisiae cbk1-as DSE1-URA3 strain, 5-FOA growth OD615, 2 d; at 50 µM; stronger effect = higher value
[16] = H69AR cells + 2 uM doxorubicin, measured here: viability with 2 uM doxorubicin, stronger effect = lower value
[17] = H69AR cells, compound alone cytotoxicity

Row | SMILES | viability [1] | Her2 level [2] | viability [3] | viability [4] | viability [5] | differential viability (reversal) ([6]; H69AR cells + 2 uM doxorubicin) | viability [6, 16] | viability [6, 17] | inhibition [7] | inhibition [8] | growth inhibition [9] | growth inhibition [10] | viability increase [11] | viability [12] | viability [13] | inhibition [14] | RAM network inhibition [15]
1 | CCOC(=O)C(CC)n1nc(C)n2c(cc3sccc32)c1=O (stereo not drawn) | 114% | 102% (inactive) | 114% (inactive) | 110% (inactive) | 85.1% (inactive) | 0.895% (inactive) | 84.2% | 85.1% | -5.87% (inactive) | 1% (inactive) | -5.97% (inactive) | 1.69% (inactive) | -2.34% (inactive) | 99.8% (inactive) | 95.2% (inactive) | -1.04% (inactive) | 2.14% (inactive)
2 | Cc1cccc(-n2nc3c(c2NC(=O)CCC2CCCCC2)CS(=O)C3)c1C (stereo not drawn) | 95% | 94.5% (inactive) | 95% (inactive) | 86.3% (inactive) | 90.9% (inactive) | 1.55% (inactive) | 89.3% | 90.9% | -4.13% (inactive) | 1.33% (inactive) | -8.41% (inactive) | 1.94% (inactive) | -1.85% (inactive) | 91.8% (inactive) | 92.1% (inactive) | 1.02% (inactive) | 1.36% (inactive)
3 | CCOCCCNC(=O)Cn1cc2c(n1)CCCCC2 | 114% | 104% (inactive) | 114% (inactive) | 109% (inactive) | 103% (inactive) | 6.04% (inactive) | 96.8% | 103% | 1.03% (inactive) | 2.67% (inactive) | -3.18% (inactive) | -3.17% (inactive) | -0.62% (inactive) | 100% (inactive) | 99.9% (inactive) | 2.07% (inactive) | 3.72% (inactive)
4 | O=C(c1ccco1)N1CCN(C2=NS(=O)(=O)c3ccccc32)CC1 | 104% | 142% (inactive) | 104% (inactive) | 99.1% (inactive) | 94.8% (inactive) | 3.94% (inactive) | 90.8% | 94.8% | -1.69% (inactive) | -12.7% (inactive) | -13.5% (inactive) | -1.96% (inactive) | -2.12% (inactive) | 93.1% (inactive) | 96.3% (inactive) | 0.41% (inactive) | 6.34% (inactive)
5 | CC1NC2(C(=O)N(Cc3ccccc3)c3ccccc32)C2C(=O)N(c3ccccc3)C(=O)C12 (stereo not drawn) | 120% | 100% (inactive) | 120% (inactive) | 95.5% (inactive) | 93.5% (inactive) | 0.575% (inactive) | 92.9% | 93.5% | -4.13% (inactive) | 1% (inactive) | -5.06% (inactive) | -14.4% (inactive) | 1.77% (inactive) | 97.1% (inactive) | 104% (inactive) | 0.29% (inactive) | 3.53% (inactive)
6 | Cc1cccc(OCc2nc(C#N)c(NCCN(C)C)o2)c1 | 97% | 81.5% (inactive) | 97% (inactive) | 79.7% (inactive) | 84.8% (inactive) | -2.44% (inactive) | 87.3% | 84.8% | -2.4% (inactive) | -2.46% (inactive) | -4.31% (inactive) | 1.57% (inactive) | -3.62% (inactive) | 102% (inactive) | 103% (inactive) | 0.445% (inactive) | 3.81% (inactive)
7 | c1nc(NCC2CCCO2)c2[nH]cnc2n1 (stereo not drawn) | 83.5% | 91.5% (inactive) | 83.5% (inactive) | 93.4% (inactive) | 91.1% (inactive) | 7.82% (inactive) | 83.3% | 91.1% | -1.84% (inactive) | 4% (inactive) | -10% (inactive) | -5.46% (inactive) | 0.98% (inactive) | 100% (inactive) | 99.7% (inactive) | 1.3% (inactive) | 1.7% (inactive)
8 | CCOc1ccc(N(CC(=O)OC)S(=O)(=O)c2ccc(OC)c(OC)c2)cc1 | 108% | 122% (inactive) | 108% (inactive) | 87.2% (inactive) | 106% (inactive) | 6.15% (inactive) | 99.4% | 106% | 3.12% (inactive) | -4.83% (inactive) | -11.6% (inactive) | -4.04% (inactive) | -0.96% (inactive) | 99.9% (inactive) | 106% (inactive) | 0.39% (inactive) | 2.44% (inactive)
9 | CCCCN(C(=O)c1ccc(Cl)cc1)C1CC2CCC(C1)N2C (stereo not drawn) | 87.5% | 120% (inactive) | 87.5% (inactive) | 78.2% (inactive) | 85.1% (inactive) | 3.96% (inactive) | 81.2% | 85.1% | -5.6% (inactive) | -4% (inactive) | -9.97% (inactive) | 1.71% (inactive) | -2.41% (inactive) | 85.3% (inactive) | 89.3% (inactive) | 1.62% (inactive) | -0.05% (inactive)
